Results filed as inconclusive are left out. Values without a mark were called inactive. Calls come from the whole dose curve; as a rule, active = well fitted curve in the direction sought with a large enough effect; inconclusive = small, poorly fitted or top-dose-only effect, or effect the other way, or another doubt; inactive = no such curve, though single readings can be large or run the other way.
assay: qHTS Assay for Identification of Small Molecule Agonists for NFkB Signaling Pathway. (AID 624478); details: NFkB pathway reporter cell assay, agonist mode, cells co-stimulated with 10 pM TNF alpha; series mostly up to 46.1 µM; activation: at the top concentration;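 note: compounds tested together with TNF alpha at its EC50 of 10 pM; 0% is about no effect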
Experimental: The TNF alpha/NFkB signaling pathway was assayed in NFkB-bla cells (Invitrogen), a ME-180 cervical carcinoma line containing a stably integrated beta-lactamase reporter gene controlled by a NFkB response element. This reporter is induced by TNF alpha at 10 pM EC50 and inhibited by the proteosome inhibitor MG-132 at approximately 100 nM IC50. The assay was screened at the EC50 of TNF alpha activation to identify activators of TNF alpha/NFkB signaling
Cells were trypsinized, washed in assay medium (AM, OPTI MEM with 0.5% fetal bovine serum, 0.1 mM nonessential amino acids, 1 mM sodium pyruvate, 10mM HEPES pH 7.3, 100U/ml penicillin, and 100 ug/ml streptomycin) and plated at 1000 cells/5 uL/well into black clear-bottom 1536 well plates. After an overnight incubation at 37 C and 5% CO2, 23 nL of compound were delivered by a pin tool, 1 uL of TNF alpha (10 pM final concentration in AM) was added and plates were incubated at 37 C for 5 hrs. One uL of LiveBLAzerTM detector mix (Invitrogen) was added, the plates incubated at room temperature for 2 hrs, and fluorescence intensity at 460 and 530 nm emission was measured at 405 nm excitation by an Envision (Perkin Elmer).

Structure (SMILES)	activation
S=c1nc[nH]c2nc[nH]c12	-1.22% [at 92.2 µM]
Cc1ccc(NC(=O)c2ccc(CN3CCN(C)CC3)cc2)cc1Nc1nccc(-c2cccnc2)n1	-0.889%
CCOC(=O)C1=C(O)C(=O)N(Cc2ccccc2)C1	5.39%
CC(C)C[C@H](NC(=O)[C@H](Cc1ccccc1)NC(=O)c1cnccn1)B(O)O	-1.87%
COc1cc2c(N3CCN(C(=O)Nc4ccc(OC(C)C)cc4)CC3)ncnc2cc1OCCCN1CCCCC1	1.16%
CCN(CC)CCOc1ccc(Nc2ncc3cc(-c4c(Cl)cccc4Cl)c(=O)n(C)c3n2)cc1	13.8%
COc1cc(Nc2c(C#N)cnc3cc(OCCCN4CCN(C)CC4)c(OC)cc23)c(Cl)cc1Cl	-1.41%
C[C@@H](N)C1CCC(C(=O)Nc2ccncc2)CC1 (some centres not stated)	-0.733%
Cc1cccc(C#Cc2ccccc2)n1	-0.423%
Cc1nc(Nc2ncc(C(=O)Nc3c(C)cccc3Cl)s2)cc(N2CCN(CCO)CC2)n1	7.96%
CC(C)c1ccc2c(c1)c(SC(C)(C)C)c(CC(C)(C)C(=O)O)n2Cc1ccc(Cl)cc1	-0.99%
Nc1cccc2c1CN(C1CCC(=O)NC1=O)C2=O (configuration not stated)	-3.02% [at 92.2 µM]
CCOC(=O)C(C)Oc1cccc2c(=O)n(CC(=O)Nc3ccc4c(c3)OCCO4)ccc12 (configuration not stated)	0.132%
CCN(CCO)CCCC(C)Nc1ccnc2cc(Cl)ccc12 (configuration not stated)	0.268%
Cc1cccc(-c2[nH]ncc2-c2ccc3ncccc3n2)n1	-1.36% [at 92.2 µM]
Nc1nc(Cl)nc2c1ncn2[C@H]1C[C@H](O)[C@@H](CO)O1	-2.58% [at 92.2 µM]
Cc1ccc(Nc2nccc(N(C)c3ccc4c(C)n(C)nc4c3)n2)cc1S(N)(=O)=O	0.362%
